Here are results for five molecules from PubChem BioAssay (EPA / NIEHS).

Assay [1] has as its target Paired box protein Pax-6 (Homo sapiens) (UniProt P26367). Briefly: ATG_Pax6_CIS: Attagene CIS-FACTORIAL HepG2 Assay for human Paired Box 6 (PAX6) (AID 2282956). Conditions: HepG2 CIS-FACTORIAL PAX6 reporter transcription, RNA readout; actives raise or lower the signal. In outline:
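Transient MRTU transfection of HepG2 → compound exposure 24 h → TriZol RNA, oligo(dT) RT → PCR, 6-FAM primer extension, HpaI cut → capillary electrophoresis; activity fitted both directions against DMSO.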

A short description of assay [2]: ATG_PXRE_CIS: Attagene CIS-FACTORIAL HepG2 Assay for human Pregnane X Receptor Element (PXRE) (AID 2282957). The note with it: HepG2 Attagene CIS-FACTORIAL PXRE reporter, mRNA; actives raise or lower the signal. Put shortly:
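Transiently transfected HepG2 cells were dosed and incubated for 24 h. RNA was then isolated, DNase-treated, reverse-transcribed and reporter sequences amplified. Labeled, HpaI-digested fragments were quantified by capillary electrophoresis against DMSO.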

Assay [3] in a line: ATG_PPRE_CIS: Attagene CIS-FACTORIAL HepG2 Assay for human Peroxisome Proliferator-activated Response Element (PPRE) (AID 2282958). The note with it: HepG2 PPRE cis-element reporter, Attagene transcription factor profiling; actives raise or lower the signal. In outline: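 HepG2 cells are transiently transfected with multiplexed cis-promoter reporter units to report endogenous PPAR activity. After 24 h dosing, reporter mRNA is read by RT-PCR and capillary electrophoresis. Fitting is bidirectional against DMSO.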

Assay [4] is described as follows: ATG_RORE_CIS: Attagene CIS-FACTORIAL HepG2 Assay for human RAR-related Orphan Receptor Element (RORE) (AID 2282959). The note with it: HepG2 Attagene cis-factorial RORE reporter, mRNA; actives raise or lower the signal. Put shortly: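 HepG2 cells carrying transiently transfected cis-regulated reporter units; RORE-driven reporter mRNA quantified 24 h post-dosing by RT-PCR, 6-FAM primer extension, HpaI digestion and capillary electrophoresis. Bidirectional fit versus DMSO.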

Assay [5] can be described thus: ATG_Sox_CIS: Attagene CIS-FACTORIAL HepG2 Assay for human SRY-box transcription factor (SOX) (AID 2282960). The note with it: HepG2 Attagene cis-factorial SOX reporter, mRNA; actives raise or lower the signal. In outline:
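HepG2 cells transiently transfected with multiple cis-regulated reporter units, then dosed for 24 h. Reporter mRNA quantified by RT-PCR, fluorescent labelling, HpaI digestion and capillary electrophoresis; bidirectional fit versus DMSO.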

Assay [6] deals with Transcription factor Sp1 (Homo sapiens) (UniProt P08047). As to the kind of experiment: ATG_Sp1_CIS: Attagene CIS-FACTORIAL HepG2 Assay for human Specificity Protein 1 (Sp1) (AID 2282961). Conditions: HepG2 Sp1 cis-reporter transcription, actives raise or lower the signal. Put shortly: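 HepG2 cells transiently transfected with multiplexed cis-regulated reporter constructs, chemical exposure 24 h. Reporter mRNA quantified by RT-PCR with capillary electrophoresis; bidirectional fit relative to DMSO.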

Assay [7] is described as follows: ATG_SREBP_CIS: Attagene CIS-FACTORIAL HepG2 Assay for human Sterol Regulatory Element Binding (SREBP) (AID 2282962). The note with it: HepG2 Attagene cis-factorial SREBP reporter, mRNA; actives raise or lower the signal. In outline: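 Transfected HepG2 (cis-regulated reporter library, endogenous TFs) → compound 24 h → total RNA → oligo(dT) RT → reporter-specific PCR → FAM primer extension, HpaI cut → CE fluorescence. Fit bidirectional vs DMSO.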

The target of assay [8] is Signal transducer and activator of transcription 3 (Homo sapiens) (UniProt P40763). As to the kind of experiment: ATG_STAT3_CIS: Attagene CIS-FACTORIAL HepG2 Assay for human Signal Transducer and Activator of Transcription 3 (STAT3) (AID 2282963). The note with it: HepG2, Attagene cis-factorial STAT3 reporter transcription; actives raise or lower the signal. Put shortly:
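Transcript-level reporter assay. HepG2 transient MRTU transfection, 24 h exposure, fluorescence detection after RT-PCR and CE; DMSO baseline.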

A short description of assay [9]: ATG_TA_CIS: Attagene CIS-FACTORIAL HepG2 Assay for human TA Basal Promoter (AID 2282964). The note with it: HepG2 Attagene CIS-factorial TA basal promoter reporter; actives raise or lower the signal. In outline: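 Transient MRTU transfection of HepG2 preceded 24 h compound exposure. Reporter mRNA levels were then read by RT-PCR with capillary electrophoresis, and this background-control endpoint was fitted bidirectionally to DMSO.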

Assay [10] in a line: ATG_TCF_b_cat_CIS: Attagene CIS-FACTORIAL HepG2 Assay for human T-Cell-Factor with beta-catenin (TCF/b-cat) (AID 2282965). Conditions: HepG2 TCF/beta-catenin cis-reporter transcription, actives raise or lower the signal. Put shortly:
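Using capillary electrophoresis as the read-out, labelled reporter cDNA fragments from transiently transfected HepG2 were sized and quantified. Exposure lasted 24 hours; activity in either direction was referenced to DMSO.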

The nature of assay [11]: ATG_TAL_CIS: Attagene CIS-FACTORIAL HepG2 Assay for human TAL Basal Promoter (AID 2282966).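 Also: background control endpoint measuring basal TAL promoter reporter mRNA not a specific factor.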 Conditions: HepG2 Attagene cis-factorial TAL promoter reporter; actives raise or lower the signal. Put shortly: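 Readout: reporter mRNA, fluorescence by CE. System: HepG2, transient multi-reporter transfection, endogenous TF activity. Exposure: 24 h. Analysis: bidirectional, DMSO-normalized; background control.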

Assay [12] in a line: ATG_TGFb_CIS: Attagene CIS-FACTORIAL HepG2 Assay for human Transforming Growth Factor (TGF) (AID 2282967). Conditions: HepG2 Attagene CIS TGFb reporter, mRNA transcription; actives raise or lower the signal. Put shortly:
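After a 24-hour incubation with compound, transfected HepG2 cells were lysed for RNA; reporter cDNA was amplified, fluorescently end-labeled and separated by CE. DMSO served as baseline for bidirectional fits.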

The target of assay [13] is X-box-binding protein 1 (Homo sapiens) (UniProt P17861). As to the kind of experiment: ATG_Xbp1_CIS: Attagene CIS-FACTORIAL HepG2 Assay for human X-box Binding Protein 1 (XBP1) (AID 2282972). The note with it: HepG2 XBP1 cis-element reporter, Attagene multiplex; actives raise or lower the signal. In outline:
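HepG2, transient MRTU transfection (cis-promoter driven), 24 h compound exposure. Total RNA → oligo(dT) RT → PCR → 6-FAM labeling → HpaI cut → CE. Bidirectional fit vs DMSO.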

Assay [14] concerns the target Androgen receptor (Homo sapiens) (UniProt P10275). As to the kind of experiment: ATG_AR_TRANS: Attagene TRANS-FACTORIAL HepG2 Assay for human Androgen Receptor (AR) (AID 2282973; active = hit-call score of the fitted dose curve at least 0.9, where 1 is the maximum). The note with it: HepG2 Attagene TRANS-FACTORIAL AR reporter transcription. In outline: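 Transfected HepG2, 24 h treatment, chimeric NR-Gal4 driving GAL4-UAS reporters. mRNA induction by RT-PCR/capillary electrophoresis fluorescence; DMSO as negative control and baseline.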

Assay [15] is described as follows: ATG_M_19_TRANS: Attagene TRANS-FACTORIAL HepG2 Assay for M19 Transcription Factor (Internal Marker) (AID 2282974; active = hit-call score of the fitted dose curve at least 0.9, where 1 is the maximum). Conditions: HepG2 Attagene TRANS-FACTORIAL M19 internal marker reporter. Put shortly:
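HepG2 transiently transfected with GAL4-UAS multiplex reporter constructs, exposed 24 h; reporter RNA quantified by RT-PCR, 6-FAM labeling, HpaI digestion and capillary electrophoresis; internal background marker fitted upward versus DMSO.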

A short description of assay [16]: ATG_VDRE_CIS: Attagene CIS-FACTORIAL HepG2 Assay for human Vitamin D Receptor Element (VDRE) (AID 2282968). Conditions: HepG2 VDRE cis-reporter transcription, actives raise or lower the signal. In outline:
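RT-PCR/CE readout of reporter mRNA; HepG2, transient transfection, 24 h dosing; DMSO baseline; bidirectional analysis.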

Assay [17] deals with Nuclear receptor subfamily 1 group I member 3 (Homo sapiens) (UniProt Q14994). As to the kind of experiment: ATG_CAR_TRANS: Attagene TRANS-FACTORIAL HepG2 Assay for human Constitutive Androstane Receptor (CAR) (AID 2282969; active = hit-call score of the fitted dose curve at least 0.9, where 1 is the maximum;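 also: activators raise reporter mRNA above DMSO so AC50 marks induction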). The note with it: HepG2 Attagene TRANS-FACTORIAL CAR reporter. In outline:
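HepG2 cells transiently transfected with multiplexed GAL4-UAS reporter units expressing chimeric NR-Gal4 proteins; compound exposure 24 h. Reporter mRNA measured by RT-PCR, 6-FAM labelling, HpaI digestion and capillary electrophoresis; gain-of-signal fitted against DMSO baseline.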

The target of assay [18] is Estrogen receptor (Homo sapiens) (UniProt P03372). Briefly: ATG_ERa_TRANS: Attagene TRANS-FACTORIAL HepG2 Assay for human Estrogen Receptor alpha (ERa) (AID 2282970; active = hit-call score of the fitted dose curve at least 0.9, where 1 is the maximum). The note with it: HepG2 Attagene TRANS ERa GAL4 reporter, mRNA. Put shortly:
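Transactivation via ERa-Gal4 chimera in HepG2; 24 hour incubation; reporter mRNA detected by fluorescence RT-PCR and capillary electrophoresis.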

Assay [19] concerns the target Steroid hormone receptor ERR1 (Homo sapiens) (UniProt P11474). As to the kind of experiment: ATG_ERRa_TRANS: Attagene TRANS-FACTORIAL HepG2 Assay for human Estrogen-Related Receptor alpha (ERRa) (AID 2282971; active = hit-call score of the fitted dose curve at least 0.9, where 1 is the maximum). Conditions: HepG2 Attagene TRANS reporter, ERRa transactivation. Put shortly: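 HepG2 cells were transiently transfected with multiple GAL4-UAS reporter units, then dosed with compound for 24 h. Total RNA was reverse-transcribed, reporter cDNA PCR-amplified and fluorescently labelled, and fragments resolved by capillary electrophoresis; induction was compared with DMSO.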

Where “and” joins values, the source holds several entries; their conditions need not be identical. Identical values can stand only once. Results filed as inconclusive are left out. Where a structure was tested more than once in an assay, its records may differ in their call. Calls of active or inactive are those of the source. The calls were made as follows, unless noted: active = hit-call score of the fitted dose curve at least 0.9, where 1 is the maximum; inactive = score below 0.9.

Chain of Transcription factor Sp1 (Homo sapiens) (P08047 whole entry, looked up): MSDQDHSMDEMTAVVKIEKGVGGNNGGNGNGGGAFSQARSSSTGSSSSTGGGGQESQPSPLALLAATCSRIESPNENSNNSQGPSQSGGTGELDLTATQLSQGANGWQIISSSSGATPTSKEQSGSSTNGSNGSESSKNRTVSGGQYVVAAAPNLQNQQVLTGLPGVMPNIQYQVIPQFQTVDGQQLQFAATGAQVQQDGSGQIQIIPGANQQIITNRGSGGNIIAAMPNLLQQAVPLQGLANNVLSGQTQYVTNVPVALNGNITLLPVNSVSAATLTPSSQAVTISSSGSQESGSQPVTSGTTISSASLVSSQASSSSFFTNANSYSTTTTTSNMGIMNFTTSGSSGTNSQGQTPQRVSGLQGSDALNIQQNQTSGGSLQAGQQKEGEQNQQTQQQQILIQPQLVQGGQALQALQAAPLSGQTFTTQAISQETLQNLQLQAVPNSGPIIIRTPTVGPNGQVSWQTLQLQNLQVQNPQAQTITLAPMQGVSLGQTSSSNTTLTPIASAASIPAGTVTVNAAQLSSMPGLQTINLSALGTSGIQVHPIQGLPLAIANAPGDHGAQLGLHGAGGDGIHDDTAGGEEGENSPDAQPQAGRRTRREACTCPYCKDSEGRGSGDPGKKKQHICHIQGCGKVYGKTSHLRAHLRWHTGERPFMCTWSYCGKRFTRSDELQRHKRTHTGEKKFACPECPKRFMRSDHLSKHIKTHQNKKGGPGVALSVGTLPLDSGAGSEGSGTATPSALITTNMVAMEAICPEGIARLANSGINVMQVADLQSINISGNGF
Chain of Estrogen receptor (Homo sapiens) (P03372 whole entry, looked up, the tested form may be a part): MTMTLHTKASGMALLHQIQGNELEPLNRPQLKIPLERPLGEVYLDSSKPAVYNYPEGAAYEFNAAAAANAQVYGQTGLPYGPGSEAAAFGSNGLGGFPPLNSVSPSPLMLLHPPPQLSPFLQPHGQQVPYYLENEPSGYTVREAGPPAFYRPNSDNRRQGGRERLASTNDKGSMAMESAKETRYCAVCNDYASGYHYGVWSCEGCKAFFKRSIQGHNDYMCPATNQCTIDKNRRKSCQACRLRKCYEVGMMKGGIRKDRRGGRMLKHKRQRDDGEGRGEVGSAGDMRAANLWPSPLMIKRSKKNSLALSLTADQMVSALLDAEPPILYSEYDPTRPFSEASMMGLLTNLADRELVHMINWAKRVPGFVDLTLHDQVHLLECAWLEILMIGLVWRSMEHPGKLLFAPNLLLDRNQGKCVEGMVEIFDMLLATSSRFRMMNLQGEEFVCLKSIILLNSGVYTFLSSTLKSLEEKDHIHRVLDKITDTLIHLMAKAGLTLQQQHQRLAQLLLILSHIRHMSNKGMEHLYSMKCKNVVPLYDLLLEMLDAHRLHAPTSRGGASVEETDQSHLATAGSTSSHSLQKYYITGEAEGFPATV
Chain of X-box-binding protein 1 (Homo sapiens) (P17861 whole entry, looked up): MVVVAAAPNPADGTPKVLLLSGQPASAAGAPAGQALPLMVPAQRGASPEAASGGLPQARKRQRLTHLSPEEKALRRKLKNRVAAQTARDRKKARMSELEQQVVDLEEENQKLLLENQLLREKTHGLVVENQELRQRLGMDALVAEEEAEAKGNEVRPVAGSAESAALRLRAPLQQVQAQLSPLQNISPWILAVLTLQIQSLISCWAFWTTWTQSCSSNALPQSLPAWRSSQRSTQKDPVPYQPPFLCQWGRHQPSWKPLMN
Chain of Androgen receptor (Homo sapiens) (P10275 whole entry, looked up, the tested form may be a part): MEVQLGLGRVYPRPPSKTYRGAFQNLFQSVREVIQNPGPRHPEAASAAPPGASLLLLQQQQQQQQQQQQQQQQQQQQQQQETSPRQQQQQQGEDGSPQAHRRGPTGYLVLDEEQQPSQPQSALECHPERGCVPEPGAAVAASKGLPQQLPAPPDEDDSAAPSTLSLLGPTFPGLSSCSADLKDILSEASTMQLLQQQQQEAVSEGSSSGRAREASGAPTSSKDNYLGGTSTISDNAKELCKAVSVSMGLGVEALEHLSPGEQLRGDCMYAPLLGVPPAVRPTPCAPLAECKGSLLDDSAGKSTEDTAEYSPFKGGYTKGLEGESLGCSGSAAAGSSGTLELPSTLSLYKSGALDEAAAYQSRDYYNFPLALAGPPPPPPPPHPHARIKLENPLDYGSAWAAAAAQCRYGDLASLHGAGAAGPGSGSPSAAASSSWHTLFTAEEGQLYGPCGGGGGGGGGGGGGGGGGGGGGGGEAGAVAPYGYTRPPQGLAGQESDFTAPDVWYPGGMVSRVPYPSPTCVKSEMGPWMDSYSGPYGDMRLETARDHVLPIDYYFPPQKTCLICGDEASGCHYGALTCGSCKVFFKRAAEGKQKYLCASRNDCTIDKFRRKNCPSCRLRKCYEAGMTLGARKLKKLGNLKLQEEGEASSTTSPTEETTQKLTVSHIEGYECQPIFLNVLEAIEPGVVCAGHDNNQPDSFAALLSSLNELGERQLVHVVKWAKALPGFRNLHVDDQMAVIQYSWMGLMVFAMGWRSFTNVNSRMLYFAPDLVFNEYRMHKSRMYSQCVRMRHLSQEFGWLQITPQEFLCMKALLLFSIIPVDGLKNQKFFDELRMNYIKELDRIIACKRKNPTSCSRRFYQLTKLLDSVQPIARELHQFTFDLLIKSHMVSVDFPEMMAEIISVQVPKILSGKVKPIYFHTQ
Chain of Signal transducer and activator of transcription 3 (Homo sapiens) (P40763 whole entry, looked up): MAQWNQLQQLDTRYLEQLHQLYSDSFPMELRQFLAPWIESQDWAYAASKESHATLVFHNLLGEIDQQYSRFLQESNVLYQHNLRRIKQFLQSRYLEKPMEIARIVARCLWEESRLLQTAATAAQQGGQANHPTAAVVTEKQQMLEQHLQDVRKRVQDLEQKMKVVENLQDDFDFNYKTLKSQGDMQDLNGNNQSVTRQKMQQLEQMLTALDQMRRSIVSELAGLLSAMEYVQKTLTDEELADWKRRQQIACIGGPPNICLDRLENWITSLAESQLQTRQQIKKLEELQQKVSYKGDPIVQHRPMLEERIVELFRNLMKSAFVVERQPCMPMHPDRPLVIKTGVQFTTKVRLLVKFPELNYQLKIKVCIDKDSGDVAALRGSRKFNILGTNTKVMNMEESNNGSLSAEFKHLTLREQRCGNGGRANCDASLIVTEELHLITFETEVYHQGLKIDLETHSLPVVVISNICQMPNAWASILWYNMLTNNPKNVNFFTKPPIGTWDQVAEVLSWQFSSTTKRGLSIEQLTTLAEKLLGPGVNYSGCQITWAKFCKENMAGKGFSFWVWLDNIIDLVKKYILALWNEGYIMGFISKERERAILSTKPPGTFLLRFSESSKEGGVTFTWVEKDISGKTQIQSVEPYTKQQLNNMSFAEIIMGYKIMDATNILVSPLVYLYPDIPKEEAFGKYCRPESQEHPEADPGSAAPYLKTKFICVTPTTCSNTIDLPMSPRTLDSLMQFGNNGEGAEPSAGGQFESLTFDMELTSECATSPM
Chain of Paired box protein Pax-6 (Homo sapiens) (P26367 whole entry, looked up): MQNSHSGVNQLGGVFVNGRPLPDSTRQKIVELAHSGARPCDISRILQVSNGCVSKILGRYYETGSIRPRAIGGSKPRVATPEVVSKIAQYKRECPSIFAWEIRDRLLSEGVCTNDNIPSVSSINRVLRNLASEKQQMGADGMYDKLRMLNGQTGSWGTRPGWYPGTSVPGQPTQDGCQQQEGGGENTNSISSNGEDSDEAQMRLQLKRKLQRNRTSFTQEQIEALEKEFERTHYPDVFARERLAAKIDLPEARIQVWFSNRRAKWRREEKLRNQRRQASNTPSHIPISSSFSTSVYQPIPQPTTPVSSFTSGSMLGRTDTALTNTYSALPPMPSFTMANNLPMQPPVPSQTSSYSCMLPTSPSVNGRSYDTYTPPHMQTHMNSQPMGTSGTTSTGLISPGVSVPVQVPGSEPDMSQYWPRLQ
Chain of Nuclear receptor subfamily 1 group I member 3 (Homo sapiens) (Q14994 whole entry, looked up, the tested form may be a part): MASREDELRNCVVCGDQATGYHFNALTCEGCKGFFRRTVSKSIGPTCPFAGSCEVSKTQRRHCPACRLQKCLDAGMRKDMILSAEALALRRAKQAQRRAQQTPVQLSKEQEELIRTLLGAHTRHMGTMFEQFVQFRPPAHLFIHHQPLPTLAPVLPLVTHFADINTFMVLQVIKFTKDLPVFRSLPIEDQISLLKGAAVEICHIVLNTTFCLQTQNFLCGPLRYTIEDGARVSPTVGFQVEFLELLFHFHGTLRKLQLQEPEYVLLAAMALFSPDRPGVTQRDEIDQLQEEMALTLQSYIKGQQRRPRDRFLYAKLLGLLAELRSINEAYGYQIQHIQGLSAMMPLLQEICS
Chain of Steroid hormone receptor ERR1 (Homo sapiens) (P11474 whole entry, looked up, the tested form may be a part): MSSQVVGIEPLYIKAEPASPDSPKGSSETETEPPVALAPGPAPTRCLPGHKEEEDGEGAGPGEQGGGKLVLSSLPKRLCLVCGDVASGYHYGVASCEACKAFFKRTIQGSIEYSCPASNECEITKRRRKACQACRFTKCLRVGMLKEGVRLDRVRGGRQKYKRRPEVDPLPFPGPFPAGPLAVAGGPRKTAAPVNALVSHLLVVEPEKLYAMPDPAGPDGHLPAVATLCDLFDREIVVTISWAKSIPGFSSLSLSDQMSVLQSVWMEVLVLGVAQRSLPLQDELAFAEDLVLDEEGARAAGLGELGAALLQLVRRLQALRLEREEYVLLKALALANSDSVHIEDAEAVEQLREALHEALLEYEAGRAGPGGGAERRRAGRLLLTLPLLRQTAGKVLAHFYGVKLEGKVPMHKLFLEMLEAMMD

By AC50 is commonly meant the midpoint of the concentration-response curve, whichever way the signal moves. As for `CCC(=O)O[C@H]1CC[C@H]2[C@@H]3CCC4=CC(=O)CC[C@]4(C)[C@H]3CC[C@]12C`, the AC50 in [1] is 132 µM (active) and 100 µM (active); in [2], 26.7 µM (active) [middle of 4 runs]; in [4], 119 µM (active); in [5], 152 µM (active); in assay [6], 164 µM (active) and 181 µM (active); in assay [7], 137 µM (active) [middle of 4 runs]. Moreover, the concentration at half-maximal activity (AC50) in assay [9] was 100 µM (active) and 129 µM (active); in [10], 100 µM (active) and 92.5 µM (active); in [11], 156 µM (active); in assay [13], 141 µM (active) [middle of 4 runs]; in assay [14], 632 nM (active) [middle of 4 runs]. For the same molecule, the result in assay [1], in assay [3], in assay [4], in [5], in assay [6] and in assay [8] was inactive. Further, the molecule was called inactive in [9], in assay [10], in assay [11], in assay [12] and in [15].
On to `CCCCCCCCOC(=O)c1ccccc1C(=O)OCCCCCCCC`, for which the result in assay [1], in assay [3], in assay [4], in assay [5], in assay [6] and in [7] was inactive. Also, the molecule was classed as inactive in [8], in assay [9], in assay [10], in assay [11], in assay [12] and in assay [16]. For the same molecule, the call in assay [17], in assay [13] and in assay [15] was inactive. In assay [2], the AC50 was 5.64 µM (active).
`CC(C)(O)C(=O)Nc1ccc([N+](=O)[O-])c(C(F)(F)F)c1`: the AC50 in [1] is 48.9 µM (active); in [2], 20.9 µM (active) [middle of 4 runs]; in assay [16], 31.2 µM (active); in assay [13], 54.9 µM (active). The call in [1], in [4], in assay [5], in assay [6], in [7] and in [8] was inactive. In addition, the outcome in assay [9], in [10], in assay [11], in [12], in assay [16] and in assay [18] was inactive. For the same molecule, the molecule was called inactive in assay [19], in [13], in assay [14] and in assay [15].
Consider `Cc1ccccc1[N+](=O)[O-]`, for which the outcome in [1], in assay [2], in assay [3], in [4], in assay [5] and in assay [6] was inactive. Further, the molecule was called inactive in [7], in assay [8], in assay [9], in [10], in assay [11] and in assay [12]. Further, the call in assay [16], in [17] and in [13] was inactive.
For `Cc1ccccc1O`, the outcome in assay [1], in assay [2], in assay [3], in assay [4], in assay [5] and in assay [6] was inactive. In addition, the molecule was classed as inactive in assay [7], in [8], in [9], in assay [10], in assay [11] and in assay [12]. In addition, the outcome in assay [16], in [17], in assay [18], in assay [13] and in assay [15] was inactive.
